Source: PubChem
KB-3-1 cytotox: kills parental KB-3-1 adenocarcinoma cells | KB-3-1 viability, CellTiter-Glo ATP luminescence, 72 h | Potency, µM (top dose mostly 46.1 µM), most hits filed as cytotoxic | actives 1.4% (n = 400,000); further: on the % scale 0 is the no-effect control and ±100 the full control effect; nearly all actives have a fitted effect of over 60% in size
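72 h, 37 °C compound treatment of KB-3-1 parental cells; CellTiter-Glo added, 10 min, luminescence read. Data corrected against DMSO-only plates and normalized before curve fitting.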
KB-V1 cytotox: KB-V1 MDR subline cytotoxicity; Potency, µM (titrated, usually from 46.1 µM), most hits filed as cytotoxic; actives 3.4% (n = 400,000); KB-V1 MDR cells viability, CellTiter-Glo, 72 h; AID 1347076; further: on the % scale 0 is the no-effect control and ±100 the full control effect; nearly all actives have a fitted effect of over 60% in size
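KB-V1 cells (P-gp-expressing MDR subline of KB-3-1) in phenol-red-free DMEM with 10% FBS were exposed to library compounds over a concentration series for 72 h at 37 degrees C. Viability read by CellTiter-Glo luminescence; concentration-effect curves fitted after normalization.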
Gal4-VP16 FLuc: Gal4-VP16 reporter inhibition counter-screen | Drosophila S2 Gal4-VP16 UAS-luciferase, luminescence, 20 h | Potency, µM (top dose mostly 53.6 µM), for the others: at the top dose activity, negative = inhibition, most hits filed as inhibitors | actives 3.5% (n = 310,000);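 further: Gal4-VP16 expression switched on by copper sulfate through the metallothionein promoter; on the % scale 0 is the no-effect control and ±100 the full control effect; nearly all actives have a fitted effect of over 50% in size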
MCF10A rerep: DNA re-replication induction in MCF 10a cells | MCF 10A DNA re-replication, Hoechst nuclear intensity, 48 h | Potency, µM (doses to about 46.1 µM), for inactives: at the highest dose activity, positive = re-replication, actives largely listed as activators | actives 2.9% (n = 350,000) | AID 624296; further: % of control where 0% means no effect; nearly all actives have a fitted effect of over 50% in size
SW480 rerep: induces DNA re-replication in SW480 colon adenocarcinoma cells; SW480 DNA re-replication, Hoechst DNA content imaging, 48 h; Potency, µM (highest dose often 46.1 µM), for inactives: at the top dose re-replication activation, actives largely listed as activators; actives 1.8% (n = 340,000); further: % of control where 0% means no effect; nearly all actives have a fitted effect of over 55% in size
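Cells (250 per well) received 23 nL compound or DMSO by pin tool and were kept 48 hr at 37 C, 5% CO2. Nuclei were then stained with Hoechst for 40 min and scanned for DNA content.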
RORg inh: inhibitors of mouse ROR gamma transcriptional activity. P51450. Drosophila S2 Gal4-RORgamma UAS-luciferase reporter, 20 h. Potency, µM (highest dose often 53.6 µM), inactives show at the top dose activity change, negative = inhibition, usual class: inhibitors. actives 5.4% (n = 310,000). AID 2551; further: on the % scale 0 is the no-effect control and ±100 the full control effect; nearly all actives have a fitted effect of over 60% in size
Target sequence (P51450 whole entry, looked up, the tested form may be a part): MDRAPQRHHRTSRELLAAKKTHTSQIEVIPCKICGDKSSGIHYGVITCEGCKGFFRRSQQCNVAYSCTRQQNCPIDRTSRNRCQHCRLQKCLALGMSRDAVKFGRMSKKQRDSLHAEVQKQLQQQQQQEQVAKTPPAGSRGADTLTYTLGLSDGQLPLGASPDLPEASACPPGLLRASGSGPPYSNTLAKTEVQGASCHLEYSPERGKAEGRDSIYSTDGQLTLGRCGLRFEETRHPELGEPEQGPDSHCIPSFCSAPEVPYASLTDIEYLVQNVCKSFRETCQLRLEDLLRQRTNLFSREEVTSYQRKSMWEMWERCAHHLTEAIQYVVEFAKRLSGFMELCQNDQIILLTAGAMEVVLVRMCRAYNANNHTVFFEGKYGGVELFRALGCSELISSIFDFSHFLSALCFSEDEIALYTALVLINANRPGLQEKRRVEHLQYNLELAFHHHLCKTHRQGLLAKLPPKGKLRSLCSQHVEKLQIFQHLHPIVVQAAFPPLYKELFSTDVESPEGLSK
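Schneider cells (Drosophila), stable Gal4 DBD–ROR gamma + UAS-luc; 1 hr cmpd preincubation; Cu2+ induction 700 uM final; 20 hr ambient; luminescence.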
Active calls of the source: *; i = inactive; ? = inconclusive; nt = not tested or not shown; [ ] = another dose, or the depositor's remark. Shown are actives, neighbours in structure and some others; about 10% of the full set was active somewhere. The call rests on the fitted dose curve; in most records, active means well fitted curve in the direction sought with a large enough effect; inconclusive means small, poorly fitted or top-dose-only effect, or another doubt; inactive means no such curve, though single readings can be large; an effect the other way counts as inactive or inconclusive. Potency means the concentration at half of the fitted maximal effect.

SMILES	KB-3-1 cytotox	KB-V1 cytotox	Gal4-VP16 FLuc	MCF10A rerep	SW480 rerep	RORg inh
O=[N+]([O-])c1cccc(CON=Cc2ccccc2O)c1	i	i	nt	nt	nt	nt
Cc1cc[n+](C(C)C(=O)c2ccc(-c3ccccc3)cc2)cc1 (configuration not stated)	?	i	10µM*	2%[9.22 µM]	17%	?
COc1ccc(COC(=O)C2CCN(C(=O)c3ccc(Cl)cc3)CC2)cc1F	?	i	nt	15µM*	2%	nt
CCC(=O)[C@@]1(C)[C@H](C)C[C@@H]2[C@@H]3CCC4=CC(=O)C=C[C@@]4(C)[C@H]3[C@H](O)C[C@]21C	nt	nt	-13%[17 µM]	5%[20.6 µM]	0%[20.6 µM]	-21%[2.98 µM]
CN(C)c1ccc(-c2nc3cc(N)ccc3o2)cc1	i	i	7.1µM*	?	?	7.9µM*
CCNc1ncc2nc(-c3ccc(F)cc3)c(=O)n(C[C@H]3CCCO3)c2n1	nt	nt	7%	nt	nt	1%
CN(Cc1ccccc1)Cc1nc2scc(-c3ccccc3)c2c(=O)[nH]1	i	i	?	21%	1%	3.2µM*
COC(=O)NC(c1cccc(F)c1)[C@]1(C(C)=O)CCCC1=O (some centres not stated)	nt	nt	-5%[10 µM]	nt	nt	10%[10 µM]
O=C(Cn1nc(-c2ccccc2)c2cnc3ccccc3c21)Nc1ccccc1	i	i	nt	nt	nt	nt
COc1cc(OC)c2c(-c3cccc(-c4ccc(OC)c(F)c4)c3)cc(=O)oc2c1	0.92µM*	i	-12%	?	1.5µM*	6%
C[C@H](N)CCCC(C)(C)O	nt	nt	-5%[17 µM]	nt	nt	-2%[16.9 µM]
N#C/C(=C/c1ccc(-c2ccc(Br)cc2)o1)C(=O)NC1CCCCC1	i	i	-25%	18µM*	?	26%
NS(=O)(=O)c1ccc(CCNC(c2ccccc2)c2ccccc2)cc1	i	?	-3%	?	-4%	1%
Cc1cc(C)n(-c2nc(SCCN(C)C)c3c4c(sc3n2)CCCC4)n1	i	i	7.9µM*	?	?	2.8µM*
COc1cc(C(=O)N/N=C(\C)c2ccc3c(c2)OCO3)cc(OC)c1OC	4.6µM*	5.2µM*	-6%	4.1µM*	2.6µM*	-23%
Cc1cccc(N2CCN(C(=S)c3ccc(-c4ccccc4[N+](=O)[O-])o3)CC2)c1	16µM*	?	-5%	?	?	-6%
CCOC(=O)C(C)On1c(SC(C)C(=O)OCC)nc2ccccc2c1=O (configuration not stated)	i	i	4%	0%	-12%	5%
Cc1cc2ccccc2n1CCNC(=O)c1cccc(Cl)c1	i	i	nt	nt	nt	nt
COc1ccc2c(c1)c1c(c(=O)n(-c3ccccc3C)c(=O)n1Cc1c(F)cccc1Cl)n2C	i	i	nt	nt	nt	nt
CC1=C(C(=O)OC2CCCC2)C(c2ccc(C)o2)C2=C(CC(c3cccs3)CC2=O)N1 (configuration not stated)	i	21µM*	0%	?	?	-22%
CC(/C=N/N1C(=O)CSC1=S)=C\c1ccccc1	i	i	5%	0%	-3%	11µM*
Cc1noc(C)c1C(=O)Nc1nc2ccc(S(C)(=O)=O)cc2s1	nt	nt	11µM*	1%	-2%	-32%
CCc1ccc(-n2nc(C)c3c(C)cc(=O)n(CC(=O)Nc4ccc(C(C)=O)cc4)c32)cc1	i	i	nt	nt	nt	nt
